# Test results: PubChem BioAssay AID1745849 (National Center for Advancing Translational Sciences (NCATS), 2022)
# Hit rate of the full screen: of about 2,100 compounds, about 320 (15%) were called active. Not shown: some 52% with an inconclusive outcome. Calls come from the whole dose curve; as a rule, active = well fitted cell-killing curve with a large enough effect; inconclusive = small, poorly fitted or top-dose-only effect, or effect the other way; inactive = flat fitted curve, though single readings scatter. The list shows a part of the results. A call without a number means that no potency is given here.
# Assay: Viability Counterscreen for CMV-Luciferase Assay of Inhibitors of ATXN expression; note: nearly all actives have a fitted effect of over 55% in size
# Settings: HEK-293 CMV-luciferase cells viability, protease fluorescence, 24 h
# Method in brief: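 HEK-293 cells stably expressing CMV-luciferase, treated 24 hr at 37 °C with compounds (several concentrations). Viability by Gly-Phe-AFC fluorescence (25 uM final, 30 min); reporter by SteadyGlo luminescence after 5 min.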
# Potency is the fitted concentration of half-maximal effect.
row,Compound,Potency
1,O=C1C=Cc2cccc3ccc(O)c1c23,inactive
2,O=[N+]([O-])c1ccc(O)c2ncccc12,10 µM (active)
3,CC(OC(=O)c1cc(Br)ccc1O)C(=O)Nc1ccc(S(=O)(=O)N2CCCC2)cc1 (configuration not stated),28.2 µM (active)
4,Cc1nnc(SCC(N)=O)n1CC1CCCO1 (configuration not stated),inactive
5,COc1ccccc1Cc1c(-c2ccco2)nc2c(C)cc(Br)cn12,8.91 µM (active)
6,CCOc1ccccc1NC(=O)N1CCC(c2nc3ccccc3[nH]2)CC1,inactive
7,CN(C)CCCN(C(=O)c1ccc(S(=O)(=O)N(C)Cc2ccccc2)cc1)c1nc2cc3c(cc2s1)OCO3,22.4 µM (active)
8,O=C(CNC(=O)c1ccco1)N/N=C/c1cc(Br)ccc1O,inactive
9,Cc1ccc(C)c(/C=C/C(=O)c2ccccc(=O)c2O)c1,20 µM (active)
10,CC[n+]1c(C=C2C=C(C)OC(C)=C2)sc2ccccc21,14.1 µM (active)
11,Cc1cc(C)nc(/N=C(\N)Nc2ccc(OCc3ccccc3)cc2)n1,inactive
12,COc1ccc(O)c(/C=N/NC(=O)c2ccc(CSc3nc(C)cc(C)n3)cc2)c1,inactive
13,C=CCNc1oc(-c2ccc(Cl)cc2)nc1C#N,inactive
14,O=C(c1ccc(Cn2c(=S)[nH]c3ccccc3c2=O)cc1)N1CCN(c2ccccn2)CC1,inactive
15,CCc1cc2c(=O)c(-c3cnn(-c4ccccc4)c3)coc2c(CN2CCOCC2)c1O,inactive
16,CCCCn1c(SCC(=O)Nc2cc(C(F)(F)F)cc(C(F)(F)F)c2)nnc1C(CC)N(C)C (configuration not stated),inactive
17,Oc1[nH]c2ccc(Br)cc2c1N=NC(=S)N1CCOCC1,1.12 µM (active)
18,CCCCCn1c(=O)c2ccccc2n2c(CCl)nnc12,14.1 µM (active)
19,O=c1cnnc(N/N=C/c2ccccn2)[nH]1,1.58 µM (active)
20,COc1cccc(C(=O)NC2CC3CCCC(C2)N3CC(=O)Nc2ccccc2C(F)(F)F)c1 (configuration not stated),inactive
21,CN1CCN(c2nc(-c3ccccn3)nc3ccccc23)CC1,inactive
22,COC(=O)c1c(C)oc2ccc(N(C(=O)c3ccncc3)S(=O)(=O)c3ccc(C)cc3C)cc12,inactive
23,CC(=O)NC(c1ccco1)c1ccc2cccnc2c1O (configuration not stated),inactive
24,C/C(=N\N=C(N)N)c1ccc(Cl)cc1Cl,inactive
25,O=C(CP(=O)(c1ccccc1)c1ccccc1)N/N=C/c1cc(Br)cc(Br)c1O,inactive

row,Compound,Potency
1,O=C(Nc1nc(-c2ccccn2)cs1)c1ccc(F)c(S(=O)(=O)N2CCOCC2)c1,5.01 µM (active)
2,COc1ccc(NS(=O)(=O)c2ccc(NC(=O)c3ccc(CN4CCOCC4)cc3)cc2)cc1,inactive
3,O=C(N/N=C(\Cc1ncc[nH]1)c1ccccc1)c1cccnc1,inactive
4,O=C(/C=C/NNC(=O)c1ccccc1)c1ccc([N+](=O)[O-])cc1,12.6 µM (active)
5,Cc1[nH]n2c(=O)cc(C(C)(C)C)nc2c1-c1ccccc1,11.2 µM (active)
6,COc1ccccc1NS(=O)(=O)c1cccc(C(=O)N/N=C/c2ccc([N+](=O)[O-])o2)c1,10 µM (active)
7,Oc1c(C(Nc2ccccn2)c2cccnc2)cc(Cl)c2cccnc12 (configuration not stated),inactive
8,COc1cccc(CNCCc2c[nH]c3ccccc23)c1OCc1ccc(F)cc1,inactive
9,COc1ccc(Cl)cc1S(=O)(=O)N1CCN(C(=O)c2n[nH]c(=O)c3ccccc23)CC1,inactive
10,CC(C(=O)c1ccc(-c2ccccc2)cc1)[n+]1cccc(NC(=O)c2ccccc2)c1 (configuration not stated),inactive
11,CCOC(=O)c1sc2nc(CSc3ccccc3)nc(NCCN(C)C)c2c1C,inactive
12,O=c1c2c(nc3c(-c4ccc(Cl)cc4)c[nH]n13)CCC2,inactive
13,Cc1nc2ccccc2n1-c1nc(-c2ccco2)cc(C(F)(F)F)n1,10 µM (active)
14,Cc1ccc(NS(=O)(=O)c2cc3c4c(cccc4c2)C(=O)NC3=O)cc1C,inactive
15,O=C(c1cccc(Cl)c1)c1nn(-c2ccccc2)c(=O)cc1C(F)(F)F,22.4 µM (active)
16,CCOc1ccc(/C=N/NC(=O)C(O)c2ccccc2)c(O)c1 (configuration not stated),inactive
17,Cc1cc(NCc2ccccn2)n2nc(C)c(-c3ccc(Cl)cc3)c2n1,20 µM (active)
18,OCCN(Cc1ccccc1)CC(O)COc1ccc(-c2ccccc2)cc1 (configuration not stated),inactive
19,CCCCn1c2ccc(F)cc2c2nnc(NN)nc21,14.1 µM (active)
20,CCCOc1ccccc1C1NC(=O)NC(C)=C1C(=O)OCc1ccccc1 (configuration not stated),inactive
21,Cn1c(COc2ccc(Cl)cc2)nnc1SCc1ncc(-c2ccccc2)o1,inactive
22,O=[N+]([O-])c1cc(Cl)c(O)c2ncccc12,11.2 µM (active)
23,CCOC(=O)c1cnc(-n2nc(C)cc2C)nc1NNc1cc(C)nc(-c2ccccc2)n1,8.91 µM (active)
24,CC(=O)Nc1cccc(-c2ccnc3c2CC(C)(C(=O)Nc2ccc(Cl)c(C(F)(F)F)c2)O3)c1 (configuration not stated),28.2 µM (active)
25,COc1cccc(-c2sc3ccccc3c2-c2ccc(OCCN3CCCC3)cc2)c1,inactive

row,Compound,Potency
1,CNc1nc2c(N)ncnc2n1[C@H]1O[C@@H](CO)[C@H](O)[C@@H]1O,inactive
2,Cc1c(C(=O)Nc2nccs2)sc2nc(-c3cccs3)cc(C(F)(F)F)c12,inactive
3,CCC(CC)C(=O)c1c[nH]c(C(=O)NCc2ccccn2)c1,inactive
4,O=C(NNc1nc2ccc(Cl)cc2s1)c1cc(-c2cccs2)nc2ccccc12,inactive
5,Cc1ccc(C(=O)N2CCN(c3ccc(NC(=S)NC(=O)c4cccs4)cc3)CC2)cc1,inactive
6,COc1ccccc1C(=O)Nc1nc(-c2ccc(S(=O)(=O)N3CCOCC3)cc2)cs1,inactive
7,Cc1c(C(=O)NCc2ccc(C(F)(F)F)cc2)sc(=O)n1Cc1cccc(F)c1,inactive
8,CCc1nc2c(OCCOc3ccc(F)cc3)cccn2c1N(C=O)Cc1ccc(OC)cc1,inactive
9,CCc1cc[n+](C2=C([O-])c3ccccc3C(=O)/C2=N\S(=O)(=O)c2cccs2)cc1,17.8 µM (active)
10,CC(=O)c1ccc(N2CCN(CC(O)COC(c3ccccc3)c3ccccc3)CC2)cc1 (configuration not stated),inactive
11,Cc1nc(Oc2ccc(S(=O)(=O)N3CCOCC3)cc2Cl)c2c3c(sc2n1)CCCC3,inactive
12,CCc1nc2c(OCCOc3ccc(F)cc3)cccn2c1N(C)C(=O)c1ccco1,inactive
13,CN(CC(=O)Nc1cccc(F)c1)CC(=O)Nc1cccc2ccccc12,inactive
14,S=C(Nc1ccccc1)Nc1ccc(OCc2ccc(Cl)cc2Cl)cc1,inactive
15,CCn1c2ccccc2c2cc(/C=N/n3cnnc3)ccc21,inactive
16,Oc1c(C(Nc2cccc(C(F)(F)F)c2)c2cccnc2)ccc2cccnc12 (configuration not stated),inactive
17,O=C(NC(c1ccccc1)c1ccc2ccccc2n1)C1CCN(CCOc2ccc(Cl)cc2Cl)CC1 (configuration not stated),17.8 µM (active)
18,CN1CCN(CC#CCn2c3ccccc3c3ccccc32)CC1,inactive
19,Clc1ccc(COC(Cn2ccnc2)c2ccc(Cl)cc2Cl)c(Cl)c1 (configuration not stated),inactive
20,Cc1ccccc1C(=O)N/N=C/c1ccc([N+](=O)[O-])s1,22.4 µM (active)
21,Cc1cc(C)n(CCC(=O)N/N=C/c2ccc(O)cc2O)n1,inactive
22,Cc1cc(N2CCN(c3nc(-c4ccccc4)cs3)CC2)c2ccccc2n1,inactive
23,COc1ccc(-c2csc(Nc3ccc(S(N)(=O)=O)cc3)n2)cc1OC,inactive
24,Cn1c(SCC(=O)N/N=C/c2ccc([N+](=O)[O-])s2)nnc1-c1ccc(Cl)cc1,10 µM (active)
25,COc1ccccc1C(CCNCc1ccccc1)c1ccc(OC(C)C)cc1 (configuration not stated),inactive

row,Compound,Potency
1,C[C@@H](CN1C2=NC[C@H](Cc3ccccc3)N2C[C@H]1Cc1ccc(O)cc1)NC(=O)CCC1CCCCC1,17.8 µM (active)
2,OC(c1ccccc1)(c1nc(-c2ccc3ccccc3c2)cs1)C(F)(F)F (configuration not stated),inactive
3,CCN(CC)S(=O)(=O)c1ccc(C)c(NC(=S)N2CCN(c3ccccn3)CC2)c1,inactive
4,COc1ccc(CNc2ncnc3c2[nH]c2ccccc23)cc1,14.1 µM (active)
5,CN(C)CCNc1cccc2sc3ccc(O)cc3c(=O)c12,12.6 µM (active)
6,CN1CCN(c2nc(Nc3ccc(F)cc3)nc(Nc3ccc(F)cc3)n2)CC1,inactive
7,O=C(O)CSc1cc(NS(=O)(=O)c2cccc([N+](=O)[O-])c2)c2ccccc2c1O,inactive
8,CCN1CCN(C(=S)c2ccc(-c3ccccc3)cc2)CC1,inactive
9,CCc1ccc(/C=C/C(=O)c2cc(Br)ccc(=O)c2O)cc1,28.2 µM (active)
10,Cn1c(=O)c2c(nc(CN3CCN(Cc4ccccc4)CC3)n2Cc2ccc(Cl)cc2)n(C)c1=O,25.1 µM (active)
11,CC(N)c1csc(NC(=O)c2cc(C(C)(C)C)nn2Cc2ccccc2)n1 (configuration not stated),inactive
12,CCOc1ccc(C(=O)Nc2ccc(Cc3ccncc3)cc2)cc1Br,inactive
13,CCCCOc1ccccc1NC(=O)c1scc2c1OCCO2,inactive
14,CCOc1ccc(-c2c[n+]3c(n2-c2ccccc2)CCCCC3)cc1,inactive
15,Cc1[nH]n(-c2cccc3ccccc23)c(=O)c1/C=N/NC(=O)c1cccc([N+](=O)[O-])c1,11.2 µM (active)
16,CSc1cccc(NC(=O)c2ccc(CN3CCc4ccccc4C3)cc2)c1,inactive
17,Cc1cc(N/N=C/c2ccccc2[N+](=O)[O-])nc(-n2nc(C)cc2C)n1,12.6 µM (active)
18,Cn1c(/C=C/c2ccc(Cl)cc2Cl)c([N+](=O)[O-])c(=O)n(C)c1=O,10 µM (active)
19,COc1ccc(C(=O)Nc2nc(-c3ccc(S(=O)(=O)N4CCOCC4)cc3)cs2)cc1,inactive
20,CCN1CCN(Cc2ccc(NC(=O)c3ccc(C)c(NC(=O)c4nccnc4N)c3)cc2C(F)(F)F)CC1,inactive
21,COc1ccc(/C=C/C(=O)Nc2cccc(F)c2)cc1S(=O)(=O)N1CCOCC1,inactive
22,COc1ccc(-c2c[n+]3c4n2CCCCC4=C(c2ccc(Br)cc2)C3)cc1,inactive
